Screens: PubChem, National Center for Advancing Translational Sciences (NCATS)
A selection: hits, their analogues and other compounds. The true share with any hit is near 7.3%.
Rab9 prom act: activates the Rab9 promoter; Potency, µM (top dose mostly 9.22 µM), without a hit: top-dose activation, negative = inhibition, hits mostly activators; 320,000 compounds, 2.8% hits; Huh7 Rab9 promoter-luciferase reporter, luminescence, 24 h; also: % of control where 0% means no effect; nearly all actives have a fitted effect of over 60% in size
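Luminescence from Amplite-detected luciferase (10 minutes, ambient) reports Rab9 promoter activation. Before that, stable Rab9-luciferase Huh7 cells (1500/well, reduced-serum OP-MEM I plus 10% FBS) were exposed to compound for 24 hours at 37C.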
ELG1 genotox: inducers of genotoxicity in HEK293T ELG1-luciferase cells; HEK293T ELG1-luciferase reporter, luminescence, 16 h; Potency, µM (highest dose often 46 µM), for inactives: top-dose activity change, positive = activation, most hits filed as activators; 330,000 compounds, 1.3% hits; also: % of control where 0% means no effect; nearly all actives have a fitted effect of over 60% in size
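DMSO vehicle served as control against compound-treated ELG1-luciferase HEK293T cells; exposure lasted 16 hr at 37 °C and 5% CO2, followed by ONE-Glo luminescence detection after 30 min.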
SMN2 splice up: increases expression of the SMN2 splice variant. HEK293 SMN2-luciferase splicing reporter, luminescence, 30-36 h. Potency, µM (titrated, usually from 46.1 µM), for inactives: top-dose activity change, positive = activation, usual class: activators. 210,000 compounds, 2.8% hits. AID 1458; also: % of control where 0% means no effect; nearly all actives have a fitted effect of over 55% in size
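HEK293 cells carry an SMN2 […]–luciferase reporter in which exon 7 inclusion puts luciferase in frame. Cells were plated 10-12 h before compound addition, then incubated 30-36 h at 37C. ONE-Glo luminescence was read; sodium butyrate at 4.5 mM final served as control.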
FLuc counter: inhibits or activates purified firefly luciferase, miR-21 counter-screen. 360,000 compounds, 6.9% hits. Potency, µM (series often up to 57.5 µM), for inactives: at the top dose activity change, negative = inhibition, most hits filed as inhibitors. P08659. purified FLuc, Km substrates, luminescence inhibition. AID 588342;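 also: plate controls were vehicle for no effect and reference inhibitor for full effect; nearly all actives have a fitted effect of over 55% in size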
Target sequence (P08659 whole entry, looked up): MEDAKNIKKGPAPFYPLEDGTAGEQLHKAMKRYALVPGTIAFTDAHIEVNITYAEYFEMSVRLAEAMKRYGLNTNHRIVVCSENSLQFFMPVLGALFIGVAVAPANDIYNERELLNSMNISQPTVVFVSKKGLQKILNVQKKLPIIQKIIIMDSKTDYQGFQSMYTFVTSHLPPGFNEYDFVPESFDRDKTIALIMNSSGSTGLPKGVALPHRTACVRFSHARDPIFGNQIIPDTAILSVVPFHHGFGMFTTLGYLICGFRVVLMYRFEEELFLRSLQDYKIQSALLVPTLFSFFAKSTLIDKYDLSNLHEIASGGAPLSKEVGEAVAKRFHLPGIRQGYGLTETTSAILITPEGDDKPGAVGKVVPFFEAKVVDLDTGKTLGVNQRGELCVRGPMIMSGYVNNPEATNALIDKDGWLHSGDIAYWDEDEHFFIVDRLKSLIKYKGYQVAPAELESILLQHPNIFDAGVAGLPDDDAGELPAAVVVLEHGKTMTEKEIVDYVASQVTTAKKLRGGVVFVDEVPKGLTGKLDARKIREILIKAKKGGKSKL
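Purified P. pyralis luciferase, 10 nM final, with Km-level 10 uM D-luciferin and 10 uM ATP in 50 mM Tris acetate pH 7.5, 10 mM Mg acetate, 0.01% Tween-20, 0.05% BSA; 6-point qHTS titration about 60 µM downward; luminescence read.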
NPC1 promoter act: activators of NPC1 promoter; Huh7 NPC1 promoter luciferase reporter, 24 h; Potency, µM (series often up to 9.22 µM), inactives show at the highest dose activation, most hits filed as activators; 320,000 compounds, 2.4% hits; also: % of control where 0% means no effect; nearly all actives have a fitted effect of over 60% in size
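NPC1 promoter–luciferase Huh7 cells; 24 h compound; luminescence.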
p53 reactivation: restores transcriptional activity of mutant p53 | H1299 p53-A138V BP100-luciferase reporter, luminescence, 24 h | Potency, µM (doses to about 92.2 µM), without a hit: at the top dose activity change, positive = activation, actives largely listed as activators | 320,000 compounds, 0.063% hits | AID 504706; also: % of control where 0% means no effect; nearly all actives have a fitted effect of over 45% in size
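p53-null H1299 cells stably carrying temperature-sensitive p53-A138V and a BP100-luciferase reporter were pinned with compounds (4-point, 1:5 series) and held 24 hrs at 37 deg C. Luminescence was read 10 min after detection reagent.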
* hit, by the source's call; ? = inconclusive; · = no result shown; [ ] = dose if it differs, or a comment. Calls follow the shape of the dose curve; as a rule, active = well fitted curve in the direction sought with a large enough effect; inconclusive = small, poorly fitted or top-dose-only effect, or another doubt; inactive = no such curve, though single readings can be large; an effect the other way counts as inactive or inconclusive. Potency is read from the fitted curve at half-maximal effect.

SMILES	Rab9 prom act	ELG1 genotox	SMN2 splice up	FLuc counter	NPC1 promoter act	p53 reactivation
Cc1cc(Cl)ccc1OCC(=O)Nc1nc(-c2cccs2)cs1	-1%	-1%	-10%	24µM*	-3%	7%
O=C(CSc1ccc(-c2ccc(Cl)cc2)nn1)N1CCCc2ccccc21	4%	-4%	-27%	15µM*	-2%	8%
COc1ccc(-c2nc3nc(C)c(Cc4ccccc4)c(=O)n3[nH]2)cc1	14%	?	?	9.5µM*	13%	?
Cc1csc(NC(=O)c2cc3c(s2)CCC3)n1	?	?	0.79µM*	0.85µM*	0.63µM*	·
S=C(NCCc1ccccc1)NCCc1ccccc1	4.5µM*	?	13µM*	15µM*	4.5µM*	?
Nc1nn(-c2ccccc2)c(N)c1N=Nc1ccccc1	?	15µM*	8.9µM*	3µM*	?	?
CCOc1ccc(Nc2cc(C)c(C#N)c3nc4ccccc4n23)cc1	·	·	5%	1%	·	·
COc1ccc(-c2nc(CSCC(=O)NCCc3ccc(C)cc3)c(C)o2)cc1OC	·	·	-9%	-12%	·	·
CCOc1ccc(CCNC(=O)CSCc2nc(-c3cccc(C)c3)oc2C)cc1OCC	·	·	-51%	-17%	·	·
COc1ccc(OCCOC(=O)Nc2ccccc2)cc1	-4%	0%	·	-11%	1%	6%
COC1=C(C(=O)c2ccccc2)C(=O)C2(CC=C(C)C)C[C@H](C(=O)OCC(F)(F)F)C(C)(C)[C@@]1(CC=C(C)C)C2=O (tested in a mixture with another compound)	·	·	-10%	·	·	·
COc1cc2sc(NC(=O)c3ccco3)nc2cc1Cl	0.56µM*	2.3µM*	·	?	0.71µM*	11%
Cc1ccc2nc(NC(=O)CCNS(=O)(=O)c3ccc(Br)s3)sc2c1	4%	-4%	-11%	19µM*	1%	?
O=C(c1ccc(F)cc1)N1CCC(c2ccccc2)C1 (stereo unspecified)	?	?	·	?	4.5µM*	16%
COc1ccc(CN(C)CC(=O)NC(=O)Nc2ccccc2F)cc1	14%	-1%	·	·	-1%	-10%
C=CCn1c(C)cc(C(=O)CN2NS(=O)(=O)c3ccccc3C2=O)c1C	?	21µM*	-15%	1.7µM*	18%	4%
O=c1[nH]c(S)c(/C=C2\C=Nc3ccccc32)s1	-2%	6%	·	15µM*	2%	3%
COc1cccc(CNc2nc(-c3cccnc3)nc3ccccc23)c1	-6%	-5%	3%	-11%	16%	-4%
C[N+](C)(C)c1ncnc2c1ncn2[C@@H]1CCCCO1	·	·	-12%[9.22 µM]	·	·	·
N/C(CS(=O)(=O)c1ccccc1)=N\OC(=O)c1ccc(F)cc1	6%	?	·	6%	-1%	?
OC[C@@H](O)CNc1ncnc2ccccc12	·	·	-13%[9.22 µM]	·	·	·
O=C(O)c1cccc(Nc2ncnc3ccccc23)c1	16%	1%	18%	19µM*	0%	10%
CCC(C)(C)c1nnc(NC(=O)c2cccc([N+](=O)[O-])c2)s1	22%	14%	?	19µM*	20%	?
Cc1ccc(C(=O)OCC(=O)NCCNC(=O)COC(=O)c2ccc(C)s2)s1	-1%	0%	·	4%	-8%	-1%
Cc1cccc(Cn2c(COc3ccccc3)nc3ccccc32)c1	·	·	-16%	?	·	·
COC(=O)Nc1sc2c(c1C(N)=O)CCCCCC2	-9%	0%	-1%	?	0%	-6%
CC(C)(C)c1ccc(C(=O)/C(C#N)=C/c2cccs2)cc1	5%	2%	·	1.2µM*	0%	-3%
